Drawing on PubChem BioAssay (EPA / NIEHS), this text covers AC50 and outcome for 16 molecules.

Inconclusive results are not listed. Activity calls are given as the source filed them. Rule for the calls: active = hit-call score of the fitted dose curve at least 0.9, where 1 is the maximum; inconclusive = response in the unintended direction; inactive = score below 0.9.

Chain of Peroxisome proliferator-activated receptor gamma (Homo sapiens) (P37231 whole entry, looked up, the tested form may be a part): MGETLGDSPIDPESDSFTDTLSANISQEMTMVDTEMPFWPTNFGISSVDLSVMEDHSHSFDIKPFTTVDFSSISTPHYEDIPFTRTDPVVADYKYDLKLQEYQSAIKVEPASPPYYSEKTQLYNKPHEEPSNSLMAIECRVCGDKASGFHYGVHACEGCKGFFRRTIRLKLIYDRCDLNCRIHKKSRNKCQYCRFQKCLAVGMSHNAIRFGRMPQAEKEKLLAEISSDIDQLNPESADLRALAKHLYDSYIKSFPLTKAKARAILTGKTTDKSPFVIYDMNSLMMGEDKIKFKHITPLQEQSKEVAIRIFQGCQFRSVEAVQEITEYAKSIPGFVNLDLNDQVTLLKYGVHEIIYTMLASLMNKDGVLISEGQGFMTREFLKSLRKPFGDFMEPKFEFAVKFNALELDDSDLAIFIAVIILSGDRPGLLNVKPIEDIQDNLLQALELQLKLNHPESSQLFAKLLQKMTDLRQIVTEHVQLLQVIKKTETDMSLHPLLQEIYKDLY

Test system in the first test: not listed separately
The test can be described thus: ATG_M_32_XSP1: Attagene TRANS-FACTORIAL Multi-Species (XSP1) HepG2 Assay for M32 Transcription Factor (Internal Marker) (AID 2283799). The method in brief: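 Reporter transcripts from the M32 internal-control unit measured by RT-PCR, FAM labelling, HpaI digestion and capillary electrophoresis after 24 h compound exposure of transfected HepG2, 3 nM 6-alpha-fluorotestosterone included; DMSO baseline, positive-direction fit.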
`CCCN(CCC)c1c([N+](=O)[O-])cc(S(N)(=O)=O)cc1[N+](=O)[O-]`: the AC50 is 54.4 µM (active). For the molecule `CCCCC(CC)COC(=O)c1ccccc1C(=O)OCC(CC)CCCC` (stereo not given), the result was inactive. On the same count and under the same terms, next, `CCCC1COC(Cn2cncn2)(c2ccc(Cl)cc2Cl)O1` (stereo not given): “inactive”.

As to `CCCCOC(=O)c1ccccc1C(=O)OCCCC`, the result was inactive.

Another test addresses Peroxisome proliferator-activated receptor gamma (Homo sapiens) (UniProt P37231). Briefly: ATG_hPPARg_XSP1: Attagene TRANS-FACTORIAL Multi-Species (XSP1) HepG2 Assay for human Peroxisome Proliferator-activated Receptor gamma (PPARg) (AID 2283800). In outline:
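Reporter mRNA induction, measured by RT-PCR with capillary electrophoresis 24 h after dosing, scored as gain over DMSO. Transfected HepG2 cells express exogenous NR-Gal4 chimeras driving GAL4-UAS reporters; medium includes 3 nM 6-alpha-fluorotestosterone.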
For `CON(C)C(=O)Nc1ccc(Cl)c(Cl)c1`, the AC50 is 100 µM (active). Same read-out and setting: with `CCCN(CCC)c1c([N+](=O)[O-])cc(S(N)(=O)=O)cc1[N+](=O)[O-]` the figure was 46.9 µM (active). For the molecule `CCOP(=S)(OCC)SCn1c(=O)oc2cc(Cl)ccc21`, the molecule was classed as inactive.

Regarding `CCCCNC(=O)OCC#CI`, the AC50 was 11.1 µM (active).

Turning to `COc1ccc(C(c2ccc(OC)cc2)C(Cl)(Cl)Cl)cc1`, the outcome was inactive. As for `CC(C)(C)c1ccc(CSc2cnn(C(C)(C)C)c(=O)c2Cl)cc1`, the AC50 is 0.387 µM (active). The same measure, in the same setting: next, `CC(C)Oc1cc(-n2nc(C(C)(C)C)oc2=O)c(Cl)cc1Cl`: 12.7 µM (active). On to `OC(c1ccc(Cl)cc1)(c1cncnc1)c1ccccc1Cl` (stereo not given), for which the call was inactive. In the case of `CCCCC(CC)COC(=O)c1ccccc1C(=O)OCC(CC)CCCC` (stereo not given), the AC50 was 8.96 µM (active). Still for that read-out and setting: next, `COP(=S)(OC)Oc1nc(Cl)c(Cl)cc1Cl`: 2.29 µM (active); `C#CCOS(=O)OC1CCCCC1Oc1ccc(C(C)(C)C)cc1` (stereo not given): 26.1 µM (active); `COC(=O)N(OC)c1ccccc1COc1ccn(-c2ccc(Cl)cc2)n1`: 3.24 µM (active).

Take `CCCC1COC(Cn2cncn2)(c2ccc(Cl)cc2Cl)O1` (stereo not given): the AC50 is 11.8 µM (active).

Consider `CCCCOC(=O)c1ccccc1C(=O)OCCCC`, for which the AC50 was 27.5 µM (active).

The next test concerns zebrafish Peroxisome Proliferator-activated Receptor gamma (PPARg), gene 557037. Briefly: ATG_zfPPARg_XSP1: Attagene TRANS-FACTORIAL Multi-Species (XSP1) HepG2 Assay for zebrafish Peroxisome Proliferator-activated Receptor gamma (PPARg) (AID 2283801). In outline: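 Trans-activation readout of chimeric zebrafish PPARg–GAL4 in transiently transfected human HepG2 cells, 24 h chemical exposure (medium includes 3 nM 6-alpha-fluorotestosterone). Reporter transcripts measured by RT-PCR and capillary electrophoresis, fitted as gain over DMSO.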
As for `CCCN(CCC)c1c([N+](=O)[O-])cc(S(N)(=O)=O)cc1[N+](=O)[O-]`, the molecule was classed as inactive. On the same count and under the same terms, next, `C=CC1(C)OC(=O)N(c2cc(Cl)cc(Cl)c2)C1=O` (stereo not given): “inactive”.

`CCOP(=S)(OCC)SCn1c(=O)oc2cc(Cl)ccc21`: the outcome was inactive. Same read-out and setting: with `CC(C)(C)c1ccc(CSc2cnn(C(C)(C)C)c(=O)c2Cl)cc1` the entry was “inactive”; with `CC(C)Oc1cc(-n2nc(C(C)(C)C)oc2=O)c(Cl)cc1Cl`, “inactive”. On to `OC(c1ccc(Cl)cc1)(c1cncnc1)c1ccccc1Cl` (stereo not given), for which the AC50 is 34.9 µM (active). As for `CCCCC(CC)COC(=O)c1ccccc1C(=O)OCC(CC)CCCC` (stereo not given), the outcome was inactive. With `CO/C=C(/C(=O)OC)c1ccccc1Oc1cc(Oc2ccccc2C#N)ncn1`, the molecule was classed as inactive. Regarding `C#CCOS(=O)OC1CCCCC1Oc1ccc(C(C)(C)C)cc1` (stereo not given), the AC50 is 129 µM (active). Turning to `COC(=O)N(OC)c1ccccc1COc1ccn(-c2ccc(Cl)cc2)n1`, the result was inactive. The same measure, in the same setting: next, `CCCC1COC(Cn2cncn2)(c2ccc(Cl)cc2Cl)O1` (stereo not given): “inactive”. Same read-out and setting: with `CCCCOC(=O)c1ccccc1C(=O)OCCCC` the entry was “inactive”.

As usually defined, the AC50 is the midpoint of the concentration-response curve, whichever way the signal moves.
